The values that follow come from PubChem BioAssay AID2796 (The Scripps Research Institute Molecular Screening Center, 2010).

In all, about 320,000 compounds went through this assay and about 8,000 (2.5%) were called active. The list comes from a sample in which actives are over-represented; it also holds similar structures and randomly drawn compounds. Values without a mark were called inactive. No stated cut-off is given here; in the data, active means activation above about 47%; inactive means the rest.

Sequence of Aryl hydrocarbon receptor (Homo sapiens) (P35869 whole entry, looked up): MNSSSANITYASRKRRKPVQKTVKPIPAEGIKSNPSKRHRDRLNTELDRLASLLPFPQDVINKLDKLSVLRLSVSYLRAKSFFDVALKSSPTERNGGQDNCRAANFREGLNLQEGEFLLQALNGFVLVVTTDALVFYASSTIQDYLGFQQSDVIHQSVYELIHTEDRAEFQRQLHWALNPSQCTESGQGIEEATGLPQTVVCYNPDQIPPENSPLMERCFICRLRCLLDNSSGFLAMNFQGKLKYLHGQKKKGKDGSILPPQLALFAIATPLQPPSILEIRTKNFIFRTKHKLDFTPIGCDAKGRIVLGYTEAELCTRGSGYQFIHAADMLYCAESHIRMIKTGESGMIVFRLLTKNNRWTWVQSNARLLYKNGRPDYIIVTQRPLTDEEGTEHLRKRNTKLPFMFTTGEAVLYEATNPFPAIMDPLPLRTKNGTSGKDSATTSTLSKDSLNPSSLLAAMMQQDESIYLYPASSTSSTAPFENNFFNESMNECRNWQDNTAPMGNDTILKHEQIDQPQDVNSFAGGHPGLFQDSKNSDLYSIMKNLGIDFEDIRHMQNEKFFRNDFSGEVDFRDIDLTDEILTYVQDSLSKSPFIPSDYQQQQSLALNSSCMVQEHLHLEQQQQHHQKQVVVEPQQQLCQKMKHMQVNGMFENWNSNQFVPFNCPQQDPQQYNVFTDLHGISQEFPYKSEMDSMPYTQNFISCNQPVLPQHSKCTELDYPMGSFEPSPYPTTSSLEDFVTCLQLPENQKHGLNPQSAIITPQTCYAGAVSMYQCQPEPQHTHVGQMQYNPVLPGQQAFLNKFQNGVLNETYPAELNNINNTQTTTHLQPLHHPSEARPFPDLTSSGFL

This assay has as its target Aryl hydrocarbon receptor (Homo sapiens) (UniProt P35869). The assay is described as follows: AHR activators, primary screen, cell-based, luminescence, luciferase reporter, human (AID 2796).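 Further: 0% = vehicle wells and 100% = reference agonist.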 As to conditions: AHR-responsive luciferase reporter cells, at 5 µM, active compounds read high. A general note: A reporter such as luciferase makes a cellular process visible.
On to `O=S(=O)(NCc1ccccc1Br)c1ccccc1Br`, for which the activation was -0.52%. On to `Cc1cc(C)c(C#N)c(Nc2cccc(Br)c2)n1`, for which the activation is 19.3%. Take `CCCc1cc(-c2nc(-c3ccc(C)cc3)cs2)ccn1`: the activation was 23.7%. `O=C(Nc1cccc(S(=O)(=O)N2CCCCC2)c1)c1ccc2c(c1)OCO2`: the activation was 56% (active). Regarding `Cc1ccccc1NCC(=O)N/N=C\c1ccc([N+](=O)[O-])s1`, the activation is 56.7% (active). With `Brc1ccc(-c2csc(N/N=C/c3ccc4c(c3)OCO4)n2)cc1` the figure was 58% (active); with `c1ccc(-n2nc3ccccc3n2)cc1`, -5.11%; with `COc1ccccc1N(C)S(=O)(=O)c1ccc(Cl)c(C(=O)Nc2ccncc2)c1`, 17.1%.

With `Cc1cc(C)c(NC(=O)CN2CCOCCOCCOCCOCC2)c(C)c1`, the activation was 0.35%.

`Cc1ccc(C)c(N2CCN(C(=O)CCCn3c(=O)c4cccn4c4cccnc43)CC2)c1`: the activation was 6.45%. The value for `Cc1cccc(NC(=O)c2ccc3nsnc3c2)c1C` was 10.3%; that for `O=C(Nc1ccccc1)c1cc2ccccc2[nH]1` was 160% (active). The value for `Cc1ccc2nc(Nc3ccccc3)cc(C)c2c1` was 26.6%; that for `COc1ccccc1-c1nnc(SCC(=O)N2CC(C)CC(C)C2)o1` (stereo not given) was 29%. With `CCOc1ccc(NS(=O)(=O)c2ccc(Cl)c(C(=O)N(C)Cc3cccnc3)c2)cc1` the figure was -0.23%. Take `COc1ccc(Nc2ncc(F)c(N3CCOCC3)n2)cc1`: the activation is 22.4%. For `CC(NC(=O)CN1CCN(Cc2ccc(Cl)cc2)C1=O)c1ccc2c(c1)OCCO2` (stereo not given), the activation is 0.39%. With `O=C(Nc1cccnc1)c1ccc(Cl)c([N+](=O)[O-])c1` the figure was -0.85%; with `COc1cc2ccccc2cc1C(=O)Nc1ccc(N2CCOCC2)cc1`, 95.9% (active). With `N#CCCCn1c(O)c(N=NC(=O)C(O)c2ccccc2)c2ccccc21` (stereo not given) the figure was 6.74%; with `COc1cccc(NC(=O)CC(c2ccc(OC(C)C)cc2)c2ccccc2OC)c1` (stereo not given), -0.21%. The value for `Cc1cccc(NC(=O)c2cccnc2Cl)n1` was -1.7%. With `CC1=NN(C(N)=S)C(=O)C1N=Nc1cc(Cl)ccc1Cl` (stereo not given), the activation was 11.5%. With `COc1nc(NCc2ccc(Cl)cc2)nc(OC)n1` the figure was -1.92%; with `CCCN(CC1CC1)C(=S)NC(=O)c1ccccc1Br`, 0.93%; with `Cc1cc(C(=O)Nc2nnc(C3CC3)s2)c(C)s1`, 23.6%. With `COc1ccccc1/C=C/C(=O)NC(=S)N1CCOCC1` the figure was 43%; with `Cc1cc2ncn(CCCCOc3ccccc3)c2cc1C`, -0.22%; with `COc1ccccc1/C=N\Nc1cc(C)nc(-n2nc(C)cc2C)n1`, 70.2% (active).

Take `CCc1ccccc1NC(=O)/C(=C/c1ccccc1)c1ccccc1`: the activation is 0.15%. With `CNc1ccc([N+](=O)[O-])cc1C(=O)O` the figure was -2.24%.

Consider `NS(=O)(=O)c1ccc(-c2ccc(/C=C3\SC(=O)NC3=O)o2)cc1`, for which the activation is 125% (active). `NNc1nc2c(Cl)cccc2s1`: the activation is 115% (active). With `O=C(Nc1ccc(Br)cc1F)C1CC(=O)N(C2CCCCC2)C1` (stereo not given) the figure was 0.73%; with `COc1ccc(CCNC(=O)COc2ccc3c(c2)OCO3)cc1`, 10%.

Take `CCOc1ccccc1NC(=O)COc1ccc(S(=O)(=O)N2CCCC2)cc1`: the activation was 7.9%. As for `O=C1OC[C@@H]2CCCN2C(=O)[C@H](CC(=O)N(CCO)Cc2ccccc2)C/C=C\CC[C@@H]1Cc1ccc(F)cc1`, the activation is -2.45%.

As to `c1ccc(-c2csc(N3CCc4ccccc4C3)n2)cc1`, the activation was 14.7%. As to `O=C(CN(c1ccc2c(c1)OCCO2)S(=O)(=O)c1ccccc1)Nc1ccc2c(c1)OCO2`, the activation was 79.1% (active). The value for `CCOC(=O)C1CCN(Cc2nnc(-c3cccc(Br)c3)o2)CC1` was 1.14%; that for `N#Cc1ccc(C(=O)Nc2cccc3cccnc23)c(F)c1` was -3.07%. The value for `O=C(O)c1cc(S(=O)(=O)NC2CCCc3ccccc32)ccc1O` (stereo not given) was -0.8%; that for `COc1ccc(NCCc2ccccn2)cc1` was 4.86%. For `CCC(C)NCC(=O)Nc1ccc([N+](=O)[O-])cc1C(=O)Nc1ccccc1F` (stereo not given), the activation is 104% (active).

As for `Cc1ccc(N(C(=O)c2sc(C)nc2C)C(C(=O)NC(C)(C)C)c2ccncc2)cc1` (stereo not given), the activation is -0.51%. On to `CC(=O)c1ccc(NC(=O)CCNS(=O)(=O)c2cc(Br)cnc2N)cc1`, for which the activation was 2.25%. Regarding `O=C(Cn1cnc2c(OCc3ccccc3)ncnc21)NCCCn1ccnc1`, the activation is -1.22%. Regarding `Cc1nn(-c2ccccc2)c2[nH]c(C(F)(F)F)cc(=O)c12`, the activation was 80.4% (active). As for `CC(C)[C@H](NC(=O)N1CC(=O)Nc2ccccc21)C(=O)N[C@@H](Cc1c[nH]c2ccccc12)C(=O)O`, the activation is 10.6%. With `Cc1cccc(NC(=O)Nc2ccc3c(c2)OCO3)n1` the figure was 180% (active); with `CCOC(=O)N1CCN(C(=O)CSc2nc(C)nc3c2c(=O)n(C)c(=O)n3C)CC1`, -2.19%. The value for `COC(=O)c1oc2ccc(Br)cc2c1NC(C)=O` was 1.12%; that for `COc1ccc(-n2c(=S)[nH]c3sc4c(c3c2=O)CCc2ccccc2-4)cc1` was 8.98%; that for `COc1ccc(Cl)cc1NC(=O)CN(C)C(=O)c1cc2ccccc2cc1OC` was 19.4%. Take `O=C(Nc1cccnc1Cl)c1cc(-c2ccccc2O)on1`: the activation was 5.22%. As to `CC(C)CCNC(=O)C1CCC(CNc2c(N3CCC(C)CC3)c(=O)c2=O)CC1` (stereo not given), the activation is 7.38%. Turning to `CC(C)C(C(=O)NCc1ccco1)N(CC1CCCO1)C(=O)CNS(=O)(=O)c1ccc(F)cc1` (stereo not given), the activation is -0.85%.

With `CCC(=O)N(Cc1cc2ccccc2[nH]c1=O)c1ccc(OC)cc1`, the activation is 3.79%.

Take `COc1ccccc1-c1nnc(NC(=O)c2ccc3ncsc3c2)o1`: the activation was 48.6% (active).

As for `c1ccc(-n2nnnc2-c2cccnc2)cc1`, the activation is 36.3%.
